The nature of assay [1]: E. coli DRC41 culture turbidity changes, primary screen, E. coli filamentation inducer project, strain DRC41, OD650, 48 h (AID 1152).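 Further: E. coli MC1000 strain DRC41 lacking acrAB efflux pump and sulA.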 As to conditions: E. coli DRC41 (acrAB sulA), higher = more signal, called active from +8 up or from −8 down.
A short description of assay [2]: small-molecule binders of probe aLefty1, primary screen, biochemical, small-molecule microarray, 635/667 nm fluorescence (AID 1153).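 Further: score merges spot fluorescence with signal-to-noise ratio from the scanned slide images.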 As to conditions: higher = more signal.
A short description of assay [3]: PSAC antagonists in infected red cells, primary screen, cell-based, P. falciparum Indochina, OD700, 1 h (AID 1154). As to conditions: P. falciparum Indochina infected RBC osmotic lysis, higher = more signal, called active from +8 up or from −8 down.
The nature of assay [4]: PSAC antagonists in infected red cells, primary screen, cell-based, P. falciparum Indochina, OD700, 2 h (AID 1155).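 Further: lysis reports solute entry through the parasite surface anion channel PSAC; channel blockers reduce lysis of infected cells.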 As to conditions: P. falciparum Indochina infected erythrocytes, osmotic lysis OD700; higher = more signal, called active from +8 up or from −8 down.
The nature of assay [5]: osmotic lysis modulators in infected erythrocytes, primary screen, PSAC antagonist project, cell-based, P. falciparum Indochina, OD700, 3 h (AID 1156). As to conditions: higher = more signal, called active from +8 up or from −8 down.
Assay [6] in a line: PSAC antagonists in infected red cells, primary screen, cell-based, P. falciparum Indochina, OD700, 18 h (AID 1157). As to conditions: P. falciparum Indochina infected erythrocytes, osmotic lysis OD700, 18 h; higher = more signal, called active from +8 up or from −8 down.
Assay [7] in a line: modulators of S6 phosphorylation in cells, primary screen, cell-based, A549, cytoblot, luminescence, serum-stimulated (AID 1158).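 Further: serum-stimulated A549 lung adenocarcinoma cells; signal is phosphorylated S6 detected by cytoblot immunostaining with HRP secondary.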 As to conditions: A549 phospho-S6 cytoblot, 5 h, higher = more signal.
Assay [8] has as its target NADPH oxidase 2 (Homo sapiens) (UniProt P04839). Nature of the assay: NOX2-dependent H2O2 signal modulators, primary screen, NOX inhibitor project, cell-based, HEK293-NOX2, PMA-stimulated, Amplex Red fluorescence (AID 1159). Further: test concentration not given here. As to conditions: 45 min, higher = more signal, called active from +8 up or from −8 down.
In assay [9] the target is NADPH oxidase 4 (Homo sapiens) (UniProt Q9NPH5). Nature of the assay: NOX4-dependent H2O2 signal modulators, primary screen, NOX inhibitor project, cell-based, HEK293-NOX4, tetracycline-induced, Amplex Red fluorescence (AID 1160). As to conditions: 45 min, higher = more signal, called active from +8 up or from −8 down.
The target in assay [10] is NADPH oxidase 5 (Homo sapiens) (UniProt Q96PH1). The assay can be described thus: NOX5-dependent H2O2 signal modulators, primary screen, NOX inhibitor project, cell-based, HEK293-NOX5, Amplex Red fluorescence (AID 1161). As to conditions: HEK293-NOX5, ionomycin, 45 min, higher = more signal.
Assay [11] in a line: A549 cell viability effects, profiling panel, calcein-AM fluorescence, 48 h, basal (AID 1162). Further: test concentration not given here. As to conditions: higher = more signal.
Assay [12] in a line: adipocyte viability effects, profiling panel, cell-based, 3T3-L1 adipocytes, calcein-AM fluorescence, 48 h, basal (AID 1163). Further: test concentration not given here. As to conditions: 3T3-L1 adipocytes viability, higher = more signal.
A short description of assay [13]: HepG2 cell viability effects, profiling panel, calcein-AM fluorescence, 48 h, basal (AID 1164). Further: test concentration not given here. As to conditions: higher = more signal.
Assay [14] can be described thus: MM1S cell viability effects, profiling panel, calcein-AM fluorescence, 48 h, basal (AID 1165).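 Further: viability of MM1S multiple myeloma cells under basal unstimulated conditions; test concentration not given here.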 As to conditions: higher = more signal.
Assay [15] is described as follows: basal RPMI8226 viability, no added stimulus, profiling panel, cell-based, calcein-AM fluorescence, 48 h, PK04 Diversity Set (AID 1166).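 Further: cells grown under basal conditions without added stimulus; test concentration not given here.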 As to conditions: RPMI8226 myeloma viability, higher = more signal.
Assay [16] is described as follows: basal HepG2 mitochondrial membrane potential changes, profiling panel, cell-based, JC-1 fluorescence, 24 h, 100 nL compound (AID 1167). Further: test concentration not given here. As to conditions: higher = more signal.
Assay [17] in a line: basal 3T3-L1 adipocyte mitochondrial potential changes, profiling panel, cell-based, JC-1 fluorescence, 3T3-L1 adipocytes, 24 h, 100 nL compound (AID 1168). Further: test concentration not given here. As to conditions: JC-1 mitochondrial fluorescence, higher = more signal, called active from +8 up or from −8 down.
Assay [18] can be described thus: basal RPMI8226 mitochondrial membrane potential changes, profiling panel, cell-based, JC-1 fluorescence, 24 h, 100 nL compound (AID 1169). Further: test concentration not given here. As to conditions: RPMI8226 myeloma, JC-1 mitochondrial potential fluorescence, higher = more signal.
The nature of assay [19]: basal MM1S mitochondrial membrane potential changes, profiling panel, cell-based, JC-1 fluorescence, 24 h, 100 nL compound (AID 1170). Further: test concentration not given here. As to conditions: higher = more signal.
The nature of assay [20]: A549 lung cancer cell viability effects, profiling panel, resazurin fluorescence, 24 h, PK04 Diversity Set (AID 1171). Further: test concentration not given here. As to conditions: higher = more signal, called active from +8 up or from −8 down.

The values below come from PubChem BioAssay.

The source made the active and inactive calls.

Sequence of NADPH oxidase 5 (Homo sapiens) (Q96PH1 whole entry, looked up): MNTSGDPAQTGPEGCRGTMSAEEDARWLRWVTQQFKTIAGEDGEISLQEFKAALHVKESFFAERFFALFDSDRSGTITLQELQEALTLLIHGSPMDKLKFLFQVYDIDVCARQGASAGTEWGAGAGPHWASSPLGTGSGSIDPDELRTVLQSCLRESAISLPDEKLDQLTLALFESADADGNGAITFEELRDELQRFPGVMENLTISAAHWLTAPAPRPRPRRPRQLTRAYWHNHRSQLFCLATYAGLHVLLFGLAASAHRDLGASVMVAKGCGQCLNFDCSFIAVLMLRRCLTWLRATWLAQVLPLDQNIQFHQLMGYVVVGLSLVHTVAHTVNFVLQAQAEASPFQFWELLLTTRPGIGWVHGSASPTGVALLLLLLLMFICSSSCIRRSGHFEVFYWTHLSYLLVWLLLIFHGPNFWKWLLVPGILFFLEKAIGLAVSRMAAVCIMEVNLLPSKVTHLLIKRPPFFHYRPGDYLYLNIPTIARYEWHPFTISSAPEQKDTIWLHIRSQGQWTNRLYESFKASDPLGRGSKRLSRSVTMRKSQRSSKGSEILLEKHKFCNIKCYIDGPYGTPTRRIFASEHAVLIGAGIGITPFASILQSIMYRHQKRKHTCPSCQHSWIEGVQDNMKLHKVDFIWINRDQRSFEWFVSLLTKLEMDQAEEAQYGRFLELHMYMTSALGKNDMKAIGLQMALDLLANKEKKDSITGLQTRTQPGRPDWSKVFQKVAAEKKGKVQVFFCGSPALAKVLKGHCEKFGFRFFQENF
Sequence of NADPH oxidase 4 (Homo sapiens) (Q9NPH5 whole entry, looked up): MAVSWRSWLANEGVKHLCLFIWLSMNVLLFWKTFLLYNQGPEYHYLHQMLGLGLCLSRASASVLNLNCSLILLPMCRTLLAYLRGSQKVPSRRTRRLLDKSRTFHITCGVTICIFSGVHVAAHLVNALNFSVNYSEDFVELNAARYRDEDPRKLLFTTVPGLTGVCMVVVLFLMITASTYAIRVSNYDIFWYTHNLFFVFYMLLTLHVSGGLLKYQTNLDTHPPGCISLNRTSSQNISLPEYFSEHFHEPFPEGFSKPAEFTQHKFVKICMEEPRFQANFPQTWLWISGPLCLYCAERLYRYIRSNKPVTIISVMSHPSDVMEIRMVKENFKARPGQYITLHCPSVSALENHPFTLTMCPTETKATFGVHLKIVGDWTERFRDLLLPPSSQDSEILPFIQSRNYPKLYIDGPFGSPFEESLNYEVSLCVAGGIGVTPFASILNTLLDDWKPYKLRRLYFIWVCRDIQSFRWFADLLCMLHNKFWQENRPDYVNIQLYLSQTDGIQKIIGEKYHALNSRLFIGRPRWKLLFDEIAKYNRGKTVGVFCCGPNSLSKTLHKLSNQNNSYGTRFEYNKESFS
Sequence of NADPH oxidase 2 (Homo sapiens) (P04839 whole entry, looked up): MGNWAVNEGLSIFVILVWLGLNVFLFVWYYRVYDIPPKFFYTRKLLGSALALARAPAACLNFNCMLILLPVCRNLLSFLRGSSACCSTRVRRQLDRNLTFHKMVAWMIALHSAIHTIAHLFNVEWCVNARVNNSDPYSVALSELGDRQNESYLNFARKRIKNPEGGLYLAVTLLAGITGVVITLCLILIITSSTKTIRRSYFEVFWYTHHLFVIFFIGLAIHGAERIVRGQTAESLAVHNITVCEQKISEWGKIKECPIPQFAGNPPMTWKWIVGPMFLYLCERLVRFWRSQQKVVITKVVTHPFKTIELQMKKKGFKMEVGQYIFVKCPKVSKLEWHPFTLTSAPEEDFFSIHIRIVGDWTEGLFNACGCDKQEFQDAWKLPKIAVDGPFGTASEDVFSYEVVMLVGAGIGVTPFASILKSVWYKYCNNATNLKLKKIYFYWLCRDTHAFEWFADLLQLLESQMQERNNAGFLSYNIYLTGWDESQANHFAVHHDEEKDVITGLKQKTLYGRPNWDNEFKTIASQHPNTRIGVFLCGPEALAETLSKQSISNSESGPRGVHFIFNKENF

For the compound `CO[C@H]1O[C@H](CO)[C@@H](OC(=O)Nc2ccc(Br)cc2)[C@H](OC(=O)c2cc3ccccc3[nH]2)[C@H]1OC(=O)c1cc2ccccc2[nH]1`, the z-score is 1.99 (inactive) in assay [1]; 1.39 (inactive) in [3]; -1.16 (inactive) in assay [4]; -0.368 (inactive) in [5]; -0.464 (inactive) in assay [6]; 1.16 in [7]. The z-score in assay [8] was -2.75 (inactive); in assay [9], -0.642 (inactive); in assay [10], -2.04; in assay [11] it was -2.49; in [12] it was 0.266; in assay [13], -2.58. In addition, the z-score in assay [14] is -3.23; in assay [15], -3.2; in [16] it was -2.38; in assay [17], 2.37 (inactive); in assay [18], -0.589; in [19], -0.634. Also, the z-score in [20] is -5.8 (inactive). In assay [2], this compound gave a composite z-score of 0.12.

As for `COc1ccc([Si](C)(C)[C@H]2[C@H](CCO)O[C@@]3(C(=O)N(Cc4ccc(N5C(=O)COc6ccccc65)cc4)c4ccccc43)[C@@H]2C)cc1`, the z-score is -0.609 (inactive) in assay [1]; 5 (inactive) in assay [3]; 2.39 (inactive) in assay [4]; -0.645 (inactive) in assay [5]; 1.41 (inactive) in assay [6]; 0.328 in [7]. Also, the z-score in [8] is -0.916 (inactive); in assay [9], 1.3 (inactive); in assay [10], 2; in assay [11], -0.525; in assay [12] it was 0.0432; in assay [13], -3.14. The z-score is -2.36 in assay [14]; -4.33 in [15]; -0.509 in assay [16]; 1.36 (inactive) in assay [17]; -1.07 in assay [18]; -2.12 in assay [19]. Besides, the z-score in assay [20] was -2.35 (inactive). This compound showed a composite z-score in assay [2] of -0.0094.

For the compound `COCCOC(=O)N1C(=O)[C@@]2(c3cc(C#CC4=CCCCC4)ccc31)[C@H](C(=O)N1CCc3cc(OC)c(OC)cc3C1)[C@H]1C(=O)O[C@H](c3ccccc3)[C@H](c3ccccc3)N1[C@@H]2c1ccc(OCCO)cc1`, the z-score is -0.332 (inactive) in assay [1]; 3.71 (inactive) in assay [3]; 1.19 (inactive) in assay [4]; -0.129 (inactive) in [5]; 0.801 (inactive) in assay [6]; 0.261 in assay [7]. Moreover, the z-score in assay [8] is 1.77 (inactive); in assay [9], 1.18 (inactive); in assay [10] it was 0.669; in assay [11], -0.989; in assay [12] it was 0.847; in [13], -1.2. Besides, the z-score in assay [14] is -1.84; in assay [15], -0.691; in assay [16], -0.207; in assay [17], 1.22 (inactive); in assay [18], -0.621; in assay [19], -0.968. Besides, in assay [20], the z-score was 0.531 (inactive). Moreover, in assay [2], the composite z-score amounted to 0.0752.

With `C=CC[C@@]1(C(N)=O)N=C(c2ccc(OCCCO)cc2)O[C@@H]1c1ccccc1CN=[N+]=[N-]`, the z-score is 0.0347 (inactive) in assay [1]; 21.5 (active) in [3]; 4.04 (inactive) in assay [4]; 2 (inactive) in assay [5]; -0.413 (inactive) in assay [6]; 2.43 in [7]. Besides, the z-score is -0.934 (inactive) in assay [8]; 0.313 (inactive) in assay [9]; -0.802 in [10]; 0.0465 in [11]; 1.69 in [12]; 0.0287 in assay [13]. The z-score was 0.204 in assay [14]; -0.189 in assay [15]; -2.45 in assay [16]; -0.337 (inactive) in [17]; -0.231 in assay [18]; -1.79 in [19]. Besides, the z-score in assay [20] is -0.29 (inactive). The composite z-score in [2] was found to be 0.571.
